PI5P4Ka inh – qHTS for Inhibitors of phosphatidylinositol 5-phosphate 4-kinase (PI5P4K) | 330,000 compounds, 1.2% hits | AID 652105, 2013 | Phosphatidylinositol 5-phosphate 4-kinase type-2 alpha (Homo sapiens), P48426 | max response, % | PI5P4Kalpha enzyme, ADP-Glo luminescence, 60 min; stronger effect = lower value; active = max response of -50% or lower; inconclusive = between -30% and -50%; inactive = -30% or higher; note: value at the top dose of about 77 µM; % is set by controls: 0 for no effect and ±100 for the full control effect
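Quantitative HTS of the MLSMR library against PI5P4Kalpha with substrate. ATP added last at 5 microM final; room temperature, 60 minutes. Remaining ATP depleted, ADP converted and read as luminescence.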
POLI inh – qHTS for Inhibitors of Polymerase Iota | Potency, µM (titrated, usually from 115 µM), for the others: top-dose activity, negative = inhibition, usual class: inhibitors | 390,000 compounds, 1% hits | AID 588590, 2011 | Pol iota fluorescent replication assay, 10 min | DNA polymerase iota (Homo sapiens), Q9UNA4; note: potency is the fitted concentration of half-maximal effect
Target sequence (Q9UNA4 whole entry, looked up): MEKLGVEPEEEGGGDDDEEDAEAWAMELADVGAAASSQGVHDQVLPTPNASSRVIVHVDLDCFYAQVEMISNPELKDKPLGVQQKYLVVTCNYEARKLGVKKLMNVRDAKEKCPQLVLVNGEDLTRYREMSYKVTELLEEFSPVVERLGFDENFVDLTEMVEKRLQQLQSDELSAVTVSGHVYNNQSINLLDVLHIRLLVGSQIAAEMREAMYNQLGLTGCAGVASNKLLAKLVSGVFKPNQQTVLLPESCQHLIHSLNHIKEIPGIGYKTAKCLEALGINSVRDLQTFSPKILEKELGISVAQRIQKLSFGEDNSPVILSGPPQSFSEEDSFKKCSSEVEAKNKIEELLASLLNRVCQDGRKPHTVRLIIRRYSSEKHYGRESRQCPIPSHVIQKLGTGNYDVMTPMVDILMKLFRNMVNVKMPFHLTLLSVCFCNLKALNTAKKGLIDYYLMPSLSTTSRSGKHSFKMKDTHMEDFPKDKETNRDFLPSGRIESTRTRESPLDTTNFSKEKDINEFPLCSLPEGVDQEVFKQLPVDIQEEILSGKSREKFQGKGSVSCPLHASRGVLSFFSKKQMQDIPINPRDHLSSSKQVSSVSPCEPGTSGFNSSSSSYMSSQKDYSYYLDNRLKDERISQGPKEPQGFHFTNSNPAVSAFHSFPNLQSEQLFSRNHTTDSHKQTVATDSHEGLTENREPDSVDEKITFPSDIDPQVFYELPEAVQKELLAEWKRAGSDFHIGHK
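Fluorescent replication assay read twice, at 0 min and 10 min after adding 50 nM (final) substrate. Enzyme (10 nM) and compounds were first incubated 15 min at room temperature; enzyme-free buffer wells were negative controls.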
Pol beta inh – qHTS Assay for Inhibitors of DNA Polymerase Beta. P06746. Pol beta primer extension/strand displacement, fluorescence kinetic. Potency, µM (doses to about 114 µM), for inactives: top-dose activity change, negative = inhibition, most hits filed as inhibitors. 340,000 compounds, 1.3% hits. AID 485314, 2010; note: potency is the fitted concentration of half-maximal effect; % is set by controls: 0 for no effect and ±100 for the full control effect
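Preincubation: enzyme (10 nM) with compound, 15 min, RT. Reaction: substrate added to 50 nM final. Reads: 0 and 10 min. Analysis: normalized, Hill fit.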
Pol kappa inh – qHTS for Inhibitors of Polymerase Kappa; Potency, µM (highest dose often 107 µM), inactives show top-dose activity, negative = inhibition, usual class: inhibitors; AID 588579, 2011; 400,000 compounds, 0.53% hits; DNA polymerase kappa (Homo sapiens), Q9UBT6; purified Pol kappa, fluorescent DNA synthesis assay, 10 min; note: potency is the fitted concentration of half-maximal effect; % is set by controls: 0 for no effect and ±100 for the full control effect
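Inhibition of 10 nM Pol kappa is measured by a fluorescent read-out at 0 and 10 min following addition of 50 nM substrate (final), with a 15-min room-temperature compound preincubation.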
POLH inh – qHTS for Inhibitors of Polymerase Eta; DNA polymerase eta (Homo sapiens), Q9Y253; 390,000 compounds, 1.2% hits; Potency, µM (highest dose often 114 µM), for the others: at the top dose activity change, negative = inhibition, usual class: inhibitors; recombinant Pol eta, fluorescent DNA replication assay; note: potency is the fitted concentration of half-maximal effect; % is set by controls: 0 for no effect and ±100 for the full control effect
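Pol eta (10 nM) was preincubated with compounds for 15 min at room temperature, after which fluorescent replication substrate (50 nM final) was added to start the reaction. Fluorescence was read kinetically at 0 and 10 min.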
PI4K2A block – qHTS for small molecular inhibitors of PI4K2A; purified PI4K2A, ADP-Glo luminescence, 1 h; stronger effect = lower value; 420,000 compounds, 0.13% hits; activity change, negative = inhibition, % at 76.9 µM; Phosphatidylinositol 4-kinase type 2-alpha (Homo sapiens), Q9BTU6; in the data active = activity change below about -50%; inconclusive = mostly about -30% to -49%;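 note: -100% = wells without enzyme as full effect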
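In this quantitative HTS, ADP production by PI4K2A was quantified luminescently after 1 h at ambient temperature; 100 microM adenosine served as plate-quality control.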
Active calls of the source: *. In the library only some 2.8% were active in any assay of this set; here they are far more common. Unless noted, calls come from the whole dose curve; as a rule, active = well fitted inhibition curve with a large enough effect; inconclusive = small, poorly fitted or top-dose-only effect, or another doubt; inactive = no such curve, though single readings can be large or run the other way.

Results for CC1(C(=O)O)CCCN1C(=O)c1ccc(Cl)cc1Cl (stereo not drawn) ?
PI5P4Ka inh: 7; PI4K2A block: 1

Results for O=S1(=O)Nc2c(cc(Cl)c3ccc(Cl)nc23)-c2ccccc21 ?
POLI inh: inconclusive; Pol kappa inh: 79µM*

What do the screens show for `Oc1cc(NCCN2CCOCC2)cc2cccnc12`?
POLI inh: 7.1µM*; Pol kappa inh: -10%; POLH inh: -9%; PI4K2A block: inconclusive

How did CCOc1cc(-c2cc(-c3ccc(C)o3)nc(N)c2C#N)ccc1O do in these assays?
PI5P4Ka inh: -55*; POLI inh: 21%; Pol beta inh: 3%; Pol kappa inh: -12%; POLH inh: -12%; PI4K2A block: -5

How did C=CCn1c(SCC(=O)NCc2ccco2)nnc1-c1cccc(N(C)C)c1 do in these assays?
POLI inh: -10%; Pol kappa inh: 0%

Results for O=C(N/N=C\c1ccc(Br)o1)C1COc2ccccc2O1 (stereo not drawn) ?
PI5P4Ka inh: inconclusive; POLI inh: 45µM*; Pol beta inh: 35µM*; Pol kappa inh: -74%; POLH inh: 45µM*; PI4K2A block: -2

What do the screens show for `COc1ccccc1CNc1ccc(-c2nc(-c3ccncc3)no2)cc1[N+](=O)[O-]`?
POLI inh: 12%; Pol beta inh: 0%; Pol kappa inh: -1%; POLH inh: -17%; PI4K2A block: -2

How did N#CC1=C2SCN(Cc3ccco3)CN2C(=O)CC1c1cccc2ccccc12 (stereo not drawn) do in these assays?
PI5P4Ka inh: -60*; POLI inh: inconclusive; Pol beta inh: 45µM*; Pol kappa inh: -25%; POLH inh: -15%; PI4K2A block: -5

How did COc1cc(/C=c2\s/c(=C\C(=O)C(C)(C)C)[nH]c2=O)cc(OC)c1OC do in these assays?
PI5P4Ka inh: 8; POLI inh: 2%; Pol beta inh: -13%; Pol kappa inh: -13%; POLH inh: -22%; PI4K2A block: 0

Results for O=[N+]([O-])c1ccccc1S(=O)(=O)Nc1ccc(-c2ccc(N3CCCC3)nn2)cc1 ?
PI5P4Ka inh: -25; POLI inh: inconclusive; Pol kappa inh: -30%; POLH inh: 20µM*; PI4K2A block: -8

What do the screens show for `Cc1ccccc1CSCC(=O)NNC(=S)NCC1CCCO1` (stereo not drawn)?
PI5P4Ka inh: -3; POLI inh: 89µM*; Pol beta inh: inconclusive; Pol kappa inh: -33%; POLH inh: -11%; PI4K2A block: 0

Results for Cc1c(C(=O)N2CCc3ccccc32)oc2ccccc12 ?
PI5P4Ka inh: 12; POLI inh: 20%; Pol beta inh: -22%; Pol kappa inh: -9%; POLH inh: -12%; PI4K2A block: -7

How did O=c1ccc2ccc(O)cc2o1 do in these assays?
PI5P4Ka inh: 4; POLI inh: 17%; Pol kappa inh: 15%; POLH inh: -11%; PI4K2A block: -3

How did CCOC1=C/C(=C/c2c(N)n3nc(S(=O)(=O)CC)sc3nc2=O)C=CC1=O do in these assays?
PI5P4Ka inh: -56*; POLI inh: inconclusive; Pol beta inh: -14%; Pol kappa inh: -19%; POLH inh: inconclusive; PI4K2A block: -1
